# Values joined by “and” are separate entries in the source; they are usually repeats but may differ in a detail not shown here. Equal entries are not always repeated. This is part of a sample that, as a whole, favours compounds with a hit. Of some 83,000 tested, about 20% had one in any assay.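 Negative percent growth values reflect cell death: -40 means 40% of the cells present at the start died, and -100 means all died.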 Values without a mark were called inactive. Active and inactive are the calls of the source. How the source made its calls: active means growth percent below 10; inactive means the rest.
# Experiments:
# Test in all cases: NCI-60 one-dose screen, 48 h (100 = growth as untreated, 0 = no growth, -100 = all killed)
# SR leukemia = conditions: 10 µM unless noted
# RPMI-8226 leukemia = tested on: RPMI-8226 leukemia
# OVCAR-8 ovarian = tested on: OVCAR-8 ovarian
# OVCAR-5 ovarian = tested on: OVCAR-5 ovarian
# OVCAR-4 ovarian = tested on: OVCAR-4 ovarian
# SK-OV-3 ovarian = conditions: 10 µM unless noted
# IGROV1 ovarian = tested on: IGROV1 ovarian
# OVCAR-3 ovarian = tested on: OVCAR-3 ovarian
# HS 578T breast = tested on: HS 578T breast
# NCI/ADR-RES ovarian = tested on: NCI/ADR-RES ovarian
# T-47D breast = tested on: T-47D breast
# BT-549 breast = tested on: BT-549 breast
# MDA-MB-435 melanoma = conditions: 10 µM unless noted
# SW-620 colon = conditions: 10 µM unless noted
# MCF7 breast = tested on: MCF7 breast
# HCT-116 colon = tested on: HCT-116 colon
# HCC-2998 colon = tested on: HCC-2998 colon
# KM12 colon = tested on: KM12 colon
smiles,measurement,setting,value
COc1ccc2nc3cc(Cl)ccc3c(NCCNc3c4ccc(Cl)cc4nc4ccc(OC)cc34)c2c1,growth,SR leukemia,-29.8% (active)
same,growth,RPMI-8226 leukemia; 10 µM unless noted,-34.5% (active)
same,growth,OVCAR-8 ovarian; 10 µM unless noted,-65.4% (active)
same,growth,OVCAR-5 ovarian; 10 µM unless noted,-90.1% (active)
same,growth,OVCAR-4 ovarian; 10 µM unless noted,-43.6% (active)
same,growth,SK-OV-3 ovarian,-95.6% (active)
same,growth,IGROV1 ovarian; 10 µM unless noted,-78.9% (active)
same,growth,OVCAR-3 ovarian; 10 µM unless noted,-92.5% (active)
same,growth,HS 578T breast; 10 µM unless noted,-34.9% (active)
same,growth,NCI/ADR-RES ovarian; 10 µM unless noted,-53.5% (active)
same,growth,T-47D breast; 10 µM unless noted,-64.4% (active)
same,growth,BT-549 breast; 10 µM unless noted,-76.6% (active)
same,growth,MDA-MB-435 melanoma,-78.9% (active)
same,growth,SW-620 colon,-50.4% (active)
same,growth,MCF7 breast; 10 µM,-70% (active)
same,growth,HCT-116 colon; 10 µM unless noted,-83.3% (active)
same,growth,HCC-2998 colon; 10 µM unless noted,-82.2% (active)
same,growth,KM12 colon; 10 µM unless noted,-71.8% (active)
O=C(/C=C/C=C/c1ccccc1)c1ccco1,growth,SR leukemia,16.7%
same,growth,RPMI-8226 leukemia; 10 µM unless noted,10.8%
same,growth,OVCAR-8 ovarian; 10 µM unless noted,89.1%
same,growth,OVCAR-5 ovarian; 10 µM unless noted,108%
same,growth,OVCAR-4 ovarian; 10 µM unless noted,78.7%
same,growth,SK-OV-3 ovarian,105%
same,growth,IGROV1 ovarian; 10 µM unless noted,64.8%
same,growth,OVCAR-3 ovarian; 10 µM unless noted,85.6%
same,growth,HS 578T breast; 10 µM unless noted,62.6%
same,growth,NCI/ADR-RES ovarian; 10 µM unless noted,91.3%
same,growth,T-47D breast; 10 µM unless noted,67.5%
same,growth,BT-549 breast; 10 µM unless noted,113%
same,growth,MCF7 breast; 10 µM,26.1%
same,growth,HCT-116 colon; 10 µM unless noted,36.3%
same,growth,HCC-2998 colon; 10 µM unless noted,114%
same,growth,KM12 colon; 10 µM unless noted,86.8%
Cc1ccc2c(ccc3c[n+]4c5ccccc5ccc4n32)c1,growth,SR leukemia,-12.5% (active)
same,growth,RPMI-8226 leukemia; 10 µM unless noted,31.7%
same,growth,OVCAR-8 ovarian; 10 µM unless noted,3.22% (active)
same,growth,OVCAR-5 ovarian; 10 µM unless noted,47.6%
same,growth,OVCAR-4 ovarian; 10 µM unless noted,-35.4% (active)
same,growth,SK-OV-3 ovarian,0.442% (active)
same,growth,IGROV1 ovarian; 10 µM unless noted,27%
same,growth,HS 578T breast; 10 µM unless noted,14.4%
same,growth,NCI/ADR-RES ovarian; 10 µM unless noted,70.3%
same,growth,T-47D breast; 10 µM unless noted,-24.7% (active)
same,growth,BT-549 breast; 10 µM unless noted,-2.45% (active)
same,growth,MDA-MB-435 melanoma,-27.5% (active)
same,growth,SW-620 colon,7.65% (active)
same,growth,MCF7 breast; 10 µM,0.326% (active)
same,growth,HCT-116 colon; 10 µM unless noted,7.17% (active)
same,growth,HCC-2998 colon; 10 µM unless noted,-34.9% (active)
same,growth,KM12 colon; 10 µM unless noted,-8.63% (active)
O=C(O)C1C2CC3C(OC(=O)C31)C2Br (stereo not given),growth,SR leukemia,97.3% and 101%
same,growth,RPMI-8226 leukemia; 10 µM unless noted,102% and 106%
same,growth,OVCAR-8 ovarian; 10 µM unless noted,97.8% and 100%
same,growth,OVCAR-5 ovarian; 10 µM unless noted,103% and 100%
same,growth,OVCAR-4 ovarian; 10 µM unless noted,114% and 89.8%
same,growth,SK-OV-3 ovarian,95.8% and 105%
same,growth,IGROV1 ovarian; 10 µM unless noted,103% and 114%
same,growth,HS 578T breast; 10 µM unless noted,93.4% and 95.7%
same,growth,NCI/ADR-RES ovarian; 10 µM unless noted,103% and 100%
same,growth,T-47D breast; 10 µM unless noted,98.7% and 96%
same,growth,BT-549 breast; 10 µM unless noted,99.4% and 93.2%
same,growth,MDA-MB-435 melanoma,109% and 95.4%
same,growth,SW-620 colon,94.7% and 94.8%
same,growth,MCF7 breast; 10 µM,88.7% and 93.8%
same,growth,HCT-116 colon; 10 µM unless noted,94.1% and 101%
same,growth,HCC-2998 colon; 10 µM unless noted,88.8% and 96.8%
same,growth,KM12 colon; 10 µM unless noted,108% and 106%
COc1ccc(-c2cscc2N)cc1,growth,SR leukemia,59.1% [100 µM]
same,growth,RPMI-8226 leukemia; 10 µM,88.7%
same,growth,RPMI-8226 leukemia; 100 µM,23.7%
same,growth,OVCAR-8 ovarian; 10 µM,77.6%
same,growth,OVCAR-8 ovarian; 100 µM,48.9%
same,growth,OVCAR-5 ovarian; 10 µM,87.5%
same,growth,OVCAR-5 ovarian; 100 µM,78.9%
same,growth,OVCAR-4 ovarian; 10 µM,103%
same,growth,OVCAR-4 ovarian; 100 µM,45.3%
same,growth,SK-OV-3 ovarian,80.2% [100 µM]
same,growth,IGROV1 ovarian; 10 µM,91.1%
same,growth,IGROV1 ovarian; 100 µM,58%
same,growth,OVCAR-3 ovarian; 10 µM,112%
same,growth,OVCAR-3 ovarian; 100 µM,40.9%
same,growth,HS 578T breast; 10 µM,106%
same,growth,HS 578T breast; 100 µM,88.2%
same,growth,NCI/ADR-RES ovarian; 10 µM,77.8%
same,growth,NCI/ADR-RES ovarian; 100 µM,78.1%
same,growth,T-47D breast; 10 µM,60%
same,growth,T-47D breast; 100 µM,17.3%
same,growth,BT-549 breast; 10 µM,69.5%
same,growth,BT-549 breast; 100 µM,-32.7% (active)
same,growth,MCF7 breast; 10 µM,47.3%
same,growth,MCF7 breast; 100 µM,19.9%
same,growth,HCT-116 colon; 10 µM,73.3%
same,growth,HCT-116 colon; 100 µM,26.4%
same,growth,HCC-2998 colon; 10 µM,80.1%
same,growth,HCC-2998 colon; 100 µM,39.6%
same,growth,KM12 colon; 10 µM,69.6%
same,growth,KM12 colon; 100 µM,21.1%
O=C(Nc1cccc(Br)c1)Oc1ccc(Cl)c2cccnc12,growth,SR leukemia,7.23% [100 µM] (active)
same,growth,RPMI-8226 leukemia; 10 µM unless noted,3.35% [100 µM] (active)
same,growth,OVCAR-8 ovarian; 10 µM unless noted,16% [100 µM]
same,growth,OVCAR-5 ovarian; 10 µM unless noted,33.7% [100 µM]
same,growth,OVCAR-4 ovarian; 10 µM unless noted,3.81% [100 µM] (active)
same,growth,SK-OV-3 ovarian,95.6% [100 µM]
same,growth,IGROV1 ovarian; 10 µM unless noted,13.6% [100 µM]
same,growth,OVCAR-3 ovarian; 10 µM unless noted,-48.7% [100 µM] (active)
same,growth,HS 578T breast; 10 µM unless noted,50.9% [100 µM]
same,growth,NCI/ADR-RES ovarian; 10 µM unless noted,6.36% [100 µM] (active)
same,growth,T-47D breast; 10 µM unless noted,12.1% [100 µM]
same,growth,BT-549 breast; 10 µM unless noted,4.77% [100 µM] (active)
same,growth,SW-620 colon,26.1% [100 µM]
same,growth,MCF7 breast; 100 µM,-30.3% (active)
same,growth,HCT-116 colon; 10 µM unless noted,2.06% [100 µM] (active)
same,growth,HCC-2998 colon; 10 µM unless noted,44.9% [100 µM]
same,growth,KM12 colon; 10 µM unless noted,30.5% [100 µM]

# Reference: PubChem BioAssay (NCI)
